According to PubChem BioAssay AID1159580 (chemical genetic matrix, 2015):
Hit rate of the full screen: of about 5,500 compounds, about 2,000 (36%) were called active. Another 18% or so got no clear call; they are omitted. Cut-off read from the data, not from the text of the source: active = normalized growth mostly below about 0.91 (no sharp cut-off); inconclusive = no clear call, values can overlap the other calls; inactive = mostly above about 0.92. The list shows a part of the results.

Assay: chemical genetic growth profiling, strain panel (AID 1159580);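 note: tested at 20 µM; growth read once vehicle control cultures reached saturation at 30 °C; 1 = growth at the plate median or of vehicle wells; lower values mean less growth of the strain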
Conditions: growth OD
[1] = S. cerevisiae deletion strains, locus YAL013W, strain DEP1, stronger effect = lower value
[2] = S. cerevisiae deletion strains, locus YDR150W, strain NUM1, stronger effect = lower value
[3] = S. cerevisiae deletion strains, locus YGR078C, strain PAC10, stronger effect = lower value
[4] = S. cerevisiae deletion strains, locus YPL241C, strain CIN2, stronger effect = lower value
[5] = S. cerevisiae deletion strains, locus YAR019C, strain CDC15, stronger effect = lower value
[6] = S. cerevisiae deletion strains, locus YBL105C, strain PKC1, stronger effect = lower value
[7] = S. cerevisiae deletion strains, locus YBR135W, strain CKS1, stronger effect = lower value
[8] = S. cerevisiae deletion strains, locus YBR136W, strain MEC1, stronger effect = lower value
[9] = S. cerevisiae deletion strains, locus YBR160W, strain CDC28, stronger effect = lower value
[10] = S. cerevisiae deletion strains, locus YDL017W, strain CDC7, stronger effect = lower value
[11] = S. cerevisiae deletion strains, locus YDL028C, strain MPS1, stronger effect = lower value
[12] = S. cerevisiae deletion strains, locus YDL101C, strain DUN1, stronger effect = lower value
[13] = S. cerevisiae deletion strains, locus YDL108W, strain KIN28, stronger effect = lower value
[14] = S. cerevisiae deletion strains, locus YDL132W, strain cdc53, stronger effect = lower value
[15] = S. cerevisiae deletion strains, locus YDL214C, strain PRR2, stronger effect = lower value
[16] = S. cerevisiae deletion strains, locus YDR052C, strain DBF4, stronger effect = lower value
[17] = S. cerevisiae deletion strains, locus YDR054C, strain cdc34, stronger effect = lower value
[18] = S. cerevisiae deletion strains, locus YDR226W, strain ADK1, stronger effect = lower value
[19] = S. cerevisiae deletion strains, locus YDR477W, strain SNF1, stronger effect = lower value
[20] = S. cerevisiae deletion strains, locus YER123W, strain YCK3, stronger effect = lower value
[21] = S. cerevisiae deletion strains, locus YER133W, strain GLC7, stronger effect = lower value
[22] = S. cerevisiae deletion strains, locus YFL009W, strain cdc4, stronger effect = lower value
[23] = S. cerevisiae deletion strains, locus YFL029C, strain CAK1, stronger effect = lower value
[24] = S. cerevisiae deletion strains, locus YFR003C, strain YPI1, stronger effect = lower value
[25] = S. cerevisiae deletion strains, locus YFR019W, strain FAB1, stronger effect = lower value
[26] = S. cerevisiae deletion strains, locus YFR028C, strain CDC14, stronger effect = lower value
[27] = S. cerevisiae deletion strains, locus YGR040W, strain KSS1, stronger effect = lower value
[28] = S. cerevisiae deletion strains, locus YGR052W, strain FMP48, stronger effect = lower value
[29] = S. cerevisiae deletion strains, locus YGR092W, strain DBF2, stronger effect = lower value
[30] = S. cerevisiae deletion strains, locus YHR030C, strain SLT2, stronger effect = lower value
[31] = S. cerevisiae deletion strains, locus YHR079C, strain IRE1, stronger effect = lower value
[32] = S. cerevisiae deletion strains, locus YHR082C, strain KSP1, stronger effect = lower value
[33] = S. cerevisiae deletion strains, locus YHR205W, strain SCH9, stronger effect = lower value
[34] = S. cerevisiae deletion strains, locus YIL147C, strain SLN1, stronger effect = lower value
[35] = S. cerevisiae deletion strains, locus YJL095W, strain BCK1, stronger effect = lower value
[36] = S. cerevisiae deletion strains, locus YJL128C, strain PBS2, stronger effect = lower value
[37] = S. cerevisiae deletion strains, locus YJL157C, strain FAR1, stronger effect = lower value
[38] = S. cerevisiae deletion strains, locus YJR016C, strain ILV3, stronger effect = lower value
[39] = S. cerevisiae deletion strains, locus YJR066W, strain TOR1 (second series), stronger effect = lower value
[40] = S. cerevisiae deletion strains, locus YJR066W, strain TOR1, stronger effect = lower value
[41] = S. cerevisiae deletion strains, locus YKL048C, strain ELM1, stronger effect = lower value
[42] = S. cerevisiae deletion strains, locus YKL067W, strain YNK1, stronger effect = lower value
[43] = S. cerevisiae deletion strains, locus YKL101W, strain HSL1, stronger effect = lower value
[44] = S. cerevisiae deletion strains, locus YKL193C, strain SDS22, stronger effect = lower value
[45] = S. cerevisiae deletion strains, locus YKL203C, strain TOR2, stronger effect = lower value
[46] = S. cerevisiae deletion strains, locus YLR113W, strain HOG1, stronger effect = lower value
[47] = S. cerevisiae deletion strains, locus YLR133W, strain CKI1, stronger effect = lower value
[48] = S. cerevisiae deletion strains, locus YLR403W, strain SFP1, stronger effect = lower value
[49] = S. cerevisiae deletion strains, locus YML070W, strain DAK1, stronger effect = lower value
[50] = S. cerevisiae deletion strains, locus YMR001C, strain CDC5, stronger effect = lower value
[51] = S. cerevisiae deletion strains, locus YMR205C, strain PFK2 (second series), stronger effect = lower value
[52] = S. cerevisiae deletion strains, locus YMR277W, strain FCP1, stronger effect = lower value
[53] = S. cerevisiae deletion strains, locus YNL006W, strain LST8, stronger effect = lower value
[54] = S. cerevisiae deletion strains, locus YNL020C, strain ARK1, stronger effect = lower value
[55] = S. cerevisiae deletion strains, locus YNL161W, strain CBK1, stronger effect = lower value
[56] = S. cerevisiae deletion strains, locus YNL183C, strain NPR1, stronger effect = lower value
[57] = S. cerevisiae deletion strains, locus YNL207W, strain RIO2, stronger effect = lower value
[58] = S. cerevisiae deletion strains, locus YNL222W, strain SSU72, stronger effect = lower value
[59] = S. cerevisiae deletion strains, locus YNL307C, strain MCK1 (second series), stronger effect = lower value
[60] = S. cerevisiae deletion strains, locus YOL078W, strain AVO1, stronger effect = lower value
[61] = S. cerevisiae deletion strains, locus YOL136C, strain PFK27, stronger effect = lower value
[62] = S. cerevisiae deletion strains, locus YOR061W, strain CKA2, stronger effect = lower value
[63] = S. cerevisiae deletion strains, locus YOR119C, strain RIO1, stronger effect = lower value
[64] = S. cerevisiae deletion strains, locus YOR231W, strain MKK1, stronger effect = lower value
[65] = S. cerevisiae deletion strains, locus YOR329C, strain SCD5, stronger effect = lower value
[66] = S. cerevisiae deletion strains, locus YPL031C, strain PHO85, stronger effect = lower value
[67] = S. cerevisiae deletion strains, locus YPL153C, strain RAD53, stronger effect = lower value
[68] = S. cerevisiae deletion strains, locus YPL204W, strain HRR25, stronger effect = lower value
[69] = S. cerevisiae deletion strains, locus YPL209C, strain IPL1, stronger effect = lower value
[70] = S. cerevisiae deletion strains, locus YPL256C, strain CLN2, stronger effect = lower value
[71] = S. cerevisiae deletion strains, locus YPR025C, strain CCL1, stronger effect = lower value
[72] = S. cerevisiae deletion strains, locus YPR106W, strain ISR1, stronger effect = lower value
[73] = S. cerevisiae deletion strains, locus YPR111W, strain DBF20, stronger effect = lower value
[74] = S. cerevisiae deletion strains, strain NNK1, stronger effect = lower value
[75] = S. cerevisiae deletion strains, strain TSCII, stronger effect = lower value

Measured: normalized growth

Cn1c(=O)c2[nH]c(-c3ccccc3)nc2n(C)c1=O
inactive: [1] 0.995 | S. cerevisiae deletion strains, locus YAL040C, strain CLN3, stronger effect = lower value 0.984 | S. cerevisiae deletion strains, locus YCL061C, strain MRC1 (second series), stronger effect = lower value 0.983 | [2] 0.975 | S. cerevisiae deletion strains, locus YDR363W, strain ESC2, stronger effect = lower value 1.01 | S. cerevisiae deletion strains, locus YER002W, strain NOP16, stronger effect = lower value 0.97 | [3] 1 | S. cerevisiae deletion strains, locus YNL175C, strain NOP13, stronger effect = lower value 0.986 | S. cerevisiae deletion strains, locus YNL197C, strain WHI3, stronger effect = lower value 0.99 | S. cerevisiae deletion strains, locus YNL224C, strain SQS1, stronger effect = lower value 0.992 | S. cerevisiae deletion strains, locus YOR083W, strain WHI5 (second series), stronger effect = lower value 1 | [4] 0.992

O=c1c(-c2ccccc2)c(O)c2cccc3c4c(n1c23)CCCC4
active: [15] 0.39 | [17] 0.823 | [19] 0.342 | [20] 0.304 | [21] 0.459 | [25] 0.233 | [27] 0.439 | [28] 0.266 | [29] 0.172 | [30] 0.139 | [31] 0.182 | [32] 0.186 | [33] 0.314 | [35] 0.272 | [37] 0.243 | [39] 0.336 | [40] 0.26 | [41] 0.485 | [42] 0.414 | [43] 0.323 | [45] 0.283 | [46] 0.26 | [47] 0.376 | [48] 0.263 | [49] 0.318 | [51] 0.56 | [54] 0.282 | [56] 0.278 | [59] 0.167 | [61] 0.195 | [62] 0.249 | [63] 0.382 | [64] 0.25 | [66] 0.246 | [67] 0.305 | [68] 0.273 | [70] 0.228 | [74] 0.732
inactive: [5] 0.935 | [6] 0.939 | [7] 0.926 | [8] 0.934 | [9] 0.958 | [10] 0.94 | [11] 0.944 | [12] 0.973 | [13] 0.924 | [14] 0.939 | [16] 0.957 | [18] 0.94 | [22] 0.929 | [23] 0.934 | [24] 0.952 | [26] 0.927 | [34] 0.917 | [36] 0.906 | [38] 0.926 | [44] 0.934 | [50] 0.935 | [52] 0.933 | [53] 0.932 | [55] 0.944 | [57] 0.95 | [58] 0.939 | [60] 0.927 | [65] 0.948 | [69] 0.944 | [71] 0.952 | [72] 0.93 | [73] 0.94 | [75] 0.918

Cn1c(=O)c(-c2ccccc2)c(O)c2ccccc21
active: [1] 0.868 | S. cerevisiae deletion strains, locus YBR229C, strain ROT2, stronger effect = lower value 0.887 | [12] 0.636 | [3] 0.871 | [30] 0.533 | S. cerevisiae deletion strains, locus YJL187C, strain SWE1, stronger effect = lower value 0.826 | S. cerevisiae deletion strains, locus YJR043C, strain POL32, stronger effect = lower value 0.842 | S. cerevisiae deletion strains, locus YJR075W, strain HOC1, stronger effect = lower value 0.881 | S. cerevisiae deletion strains, locus YLR039C, strain RIC1, stronger effect = lower value 0.75 | S. cerevisiae deletion strains, locus YLR058C, strain SHM2 (second series), stronger effect = lower value 0.926 | S. cerevisiae deletion strains, locus YLR085C, strain ARP6, stronger effect = lower value 0.438 | S. cerevisiae deletion strains, locus YLR262C, strain YPT6, stronger effect = lower value 0.81 | S. cerevisiae deletion strains, locus YMR219W, strain ESC1, stronger effect = lower value 0.945 | S. cerevisiae deletion strains, locus YMR263W, strain SAP30, stronger effect = lower value 0.898 | S. cerevisiae deletion strains, locus YNL153C, strain GIM3, stronger effect = lower value 0.878 | S. cerevisiae deletion strains, locus YNL322C, strain KRE1, stronger effect = lower value 0.932 | S. cerevisiae deletion strains, locus YNR030W, strain Alg12, stronger effect = lower value 0.837 | [4] 0.816 | S. cerevisiae deletion strains, locus YPR135W, strain CTF4, stronger effect = lower value 0.442 | S. cerevisiae strains, strain wild type, stronger effect = lower value 0.9
inactive: [2] 0.825 | S. cerevisiae deletion strains, locus YEL061C, strain CIN8, stronger effect = lower value 0.921 | S. cerevisiae deletion strains, locus YGR229C, strain SMI1, stronger effect = lower value 0.953 | S. cerevisiae deletion strains, locus YHR087W, strain rtc3, stronger effect = lower value 0.99 | S. cerevisiae deletion strains, locus YKL190W, strain CNB1, stronger effect = lower value 0.942 | S. cerevisiae deletion strains, locus YML094W, strain GIM5, stronger effect = lower value 0.968 | S. cerevisiae deletion strains, locus YMR307W, strain GAS1, stronger effect = lower value 0.767 | S. cerevisiae deletion strains, locus YNL298W, strain CLA4 (second series), stronger effect = lower value 0.84 | S. cerevisiae deletion strains, locus YOL006C, strain TOP1, stronger effect = lower value 0.881 | S. cerevisiae deletion strains, locus YPL055C, strain LGE1, stronger effect = lower value 0.907

Cn1nc(-c2ccccc2)c(O)c(N=Nc2ccccc2)c1=O
inactive: [5] 0.964 | [6] 0.972 | [7] 0.957 | [8] 0.96 | [9] 0.976 | [10] 0.983 | [11] 0.963 | [12] 0.972 | [13] 0.962 | [14] 0.968 | [15] 0.906 | [16] 0.985 | [17] 0.971 | [18] 0.971 | [19] 0.917 | [20] 0.858 | [21] 0.898 | [22] 0.969 | [23] 0.969 | [24] 0.971 | [25] 0.898 | [26] 0.974 | [27] 0.905 | [28] 0.998 | [29] 0.913 | [30] 0.931 | [31] 0.982 | [32] 0.964 | [33] 0.943 | [34] 0.964 | [35] 0.993 | [36] 0.95 | [37] 0.89 | [38] 0.976 | [39] 0.854 | [40] 0.981 | [41] 0.944 | [42] 0.906 | [43] 0.921 | [44] 0.968 | [45] 0.98 | [46] 0.953 | [47] 0.944 | [48] 0.89 | [49] 0.885 | [50] 0.961 | [51] 0.937 | [52] 0.973 | [53] 0.967 | [54] 0.927 | [55] 0.965 | [56] 1 | [57] 0.964 | [58] 0.966 | [59] 0.941 | [60] 0.968 | [61] 0.907 | [62] 0.864 | [63] 0.952 | [64] 0.95 | [65] 0.974 | [66] 0.918 | [67] 0.914 | [68] 0.93 | [69] 0.972 | [70] 0.998 | [71] 0.97 | [72] 0.977 | [73] 0.988 | [74] 0.966 | [75] 0.963
